Screening results (PubChem BioAssay)
A selection: hits, their analogues and other compounds. The true share with any hit is near 2.2%.
KKLEB tox = counter-screen for CF NF-kB inhibitors: cytotoxicity; KKLEB CF airway cells viability, ATPlite luminescence, overnight; hits give low values; cells stimulated with P. aeruginosa culture filtrate; activity change (cytotoxicity), % at 5 µM; 0.36% of 360,000 active; AID 602141;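 active = corrected activity change at or below -50% at 5 µM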
C8 TRAIL sens = caspase-8 TRAIL sensitization | NB7+C8 cells + TRAIL, ATPlite viability luminescence | inhibition (viability loss, TRAIL sensitization), % at 10 µM | 1% of 360,000 active | AID 624354;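 active = compounds causing at least 50% loss of cell viability in the single-dose screen, relative to plate controls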
iPSC survival up = hiPSC single-cell survival enhancement | 0.044% of 360,000 active | survival enhancement, % at 20 µM | ATPlite luminescence; 100% = ROCK inhibitor wells, 0% = DMSO; in the data active = survival enhancement above about 18%;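 note: cells exposed to compounds for 16 hours before the ATP read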
HIF-2a block = blocks HIF-2a reporter activity; 786-0 RCC cells HIF-2a reporter, luciferase luminescence, overnight; inhibition, % at 18.8 µM; AID 624352; 0.72% of 360,000 active;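 active = inhibition of the luminescence signal of 40% or more relative to plate controls, in a single-dose primary screen at 18.75 µM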
PPC-1+TRAIL kill = compounds killing PPC-1 cancer cells with TRAIL present (potentiator screen, no TRAIL-free arm) | 0.41% of 220,000 active | PPC-1 cells + TRAIL, ATPLite viability luminescence | cell killing (% activity), % at 4 µM or 5 µM;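 active = cell killing above 50% in the first pass at 4 µM, then a duplicate retest at 5 µM averaging 50% or more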;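 note: plate controls were cells with TRAIL plus DMSO for no effect and medium-only wells lacking cells for full effect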
CF NFkB inh = cystic fibrosis NF-kB activation inhibition | KKLEB NF-kB-GFP reporter, PAF-induced, GFP fluorescence overnight | 0.86% of 360,000 active | AID 588850 | inhibition, % at 5 µM;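 active = at least 50% inhibition at 5 µM, scaled per plate between neutral and stimulator controls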;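 note: PAF is a Pseudomonas aeruginosa culture filtrate used as stimulus; plate controls were PAF-stimulated DMSO wells for no effect and unstimulated DMSO wells for full effect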
Active calls of the source: *; · = no result given.

SMILES	KKLEB tox	C8 TRAIL sens	iPSC survival up	HIF-2a block	PPC-1+TRAIL kill	CF NFkB inh
CC(=O)OC1CC(OC2C(O)CC(OC3C(O)CC(OC4CCC5(C)C(CCC6C5CCC5(C)C(C7=CC(=O)OC7)C(O)CC65O)C4)OC3C)OC2C)OC(C)C1OC1OC(CO)C(O)C(O)C1O (stereo not given)	-53*	62*	-3	69*	·	91*
CC(C)(C)n1nnnc1C(C1CC1)N1CCC2(CC1)C(=O)NCN2c1ccccc1 (stereo not given)	-16	1	0	11	·	9
Cc1c(-c2cccc(Cl)c2)nc2ccccc2c1C(=O)N1CCC2(CC1)OCCO2	-1	24	0	14	·	3
Cc1ccc(-c2cc(-c3ccc(C)cc3)[n+](-c3ccccc3)c(-c3ccc(C)cc3)c2)cc1	-40	71*	-6	57*	·	32
Cn1cc(C=O)c2nccnc21	1	1	6	7	·	-15
Nc1ccccc1C(=O)OCC(=O)N1CCc2ccccc21	-4	10	0	-211	-1	-1
CC(C)(C)n1cc(C(=O)c2ccccc2OCCCF)cn1	-4	-1	-1	10	·	-6
CN1CN(c2ccccc2)C2(CCN(CCCSc3ccccc3NC(=O)/C=C/c3ccccc3)CC2)C1=O	11	22	-2	-141	·	-3
O=c1[nH]c2ccccc2n1C1CCN(C(c2ccccc2)c2nnnn2-c2ccc3c(c2)OCCO3)CC1 (stereo not given)	-87*	19	-2	-8	·	84*
Cc1ccccc1-n1c(O)c(/C=C2/C(c3ccccc3)=Nc3ccccc32)c(=O)[nH]c1=O	-11	-3	2	64*	23	31
CCC(c1nnnn1-c1ccc2c(c1)OCCO2)N1CCC(n2c(=O)[nH]c3ccccc32)CC1 (stereo not given)	-76*	-6	-1	-1	·	79*
O=P(NC1CCCCC1)(Oc1ccccc1)Oc1ccccc1	4	-5	2	26	·	-9
COC(=O)C1=C(c2cc3ccccc3o2)C[C@@H]2CC[C@H]1N2C(=O)N1CCC(O)CC1	0	3	0	7	·	18
O=C1NCN(c2ccccc2)C12CCN(C(c1cccc3ccccc13)c1nnnn1Cc1ccccc1)CC2 (stereo not given)	-11	-11	0	-5	·	42
COc1ccc(NC2(C#N)CCCCC2)cc1	37	3	1	21	20	-18
COc1ccc(-n2nc(C(=O)NCC(=O)N3CCC4(CC3)OCCO4)c3ccccc3c2=O)c(OC)c1	3	55*	-1	-137	·	-7
O=c1[nH]c2ccccc2n1C1CCN(C(c2ccccc2OC(F)(F)F)c2nnnn2-c2ccc3c(c2)OCCO3)CC1 (stereo not given)	-86*	-1	0	-44	·	83*
COc1ccc(CCNC2CCCCC2)cc1	5	-3	0	13	16	-18
C[n+]1c(-c2ccccc2)cc(-c2ccc(Cl)cc2)cc1-c1ccccc1	-1	13	1	17	24	-23
COc1cccc2c1cc([N+](=O)[O-])c1c(C(=O)O)cc3c(c12)OCO3	4	-18	-2	-20	·	11
CC(=O)OC1CC2(O)C3CCC4CC(O)CCC4(C)C3CCC2(C)C1C1=CC(=O)OC1 (stereo not given)	-50	66*	-2	69*	·	90*
ClCCN(CCCl)c1ccc(-n2cnc3c(Cl)ncnc32)cc1	-3	86*	-1	36	·	30
COc1cc2c(c(OC)c1OC)-c1ccc(O)cc1[C@@H](NC(C)=O)CC2	-39	6	-1	24	·	40
CC1=C(O)C(=O)C=C2C1=CC=C1C2(C)CCC2(C)C3CC(C)(C(=O)O)CCC3(C)CCC12C (stereo not given)	-75*	89*	-3	92*	·	78*
